Hit rate of the full screen: of about 420,000 compounds, about 50,000 (12%) were called active. About 26% were inconclusive and are not listed. The sample as a whole holds a higher share of actives than the screen did. Unmarked numbers belong to inactive results. The call rests on the fitted dose curve; in most records, active means well fitted inhibition curve with a large enough effect; inconclusive means small, poorly fitted or top-dose-only effect; inactive means flat fitted curve, though single readings scatter.
Experiment: qHTS for Inhibitors of human tyrosyl-DNA phosphodiesterase 1 (TDP1): qHTS in cells in presence of CPT; further: nearly all actives have a fitted effect of over 55% in size
Details: chicken DT40 Tdp1-/-;hTDP1 cells + 20 nM CPT, ATP luminescence, 48 h; series mostly up to 46.2 µM; activity change, negative = growth inhibition: at the top concentration
Method in brief: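 Chicken DT40 Tdp1-/- cells stably complemented with human TDP1 were seeded at 400 cells/well in medium containing 20 nM camptothecin, exposed to pin-transferred compounds, and grown at 37 °C for at least 48 hr. Viability was read as ATP luminescence.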
On the % scale 0 is the no-effect control and ±100 the full control effect; potency means the concentration at half of the fitted maximal effect.

Compound	activity change, negative = growth inhibition [%]	Potency
CC(=O)c1nc2ccccc2n1Cc1ccccc1	2.81	
COc1ccccc1/C=C/C(=O)NC(=S)N1CCOCC1	-1.22	
O=C(Nc1ccc(F)cc1)c1cccnc1N1CCOCC1	-2.24	
COc1cc(OC)c(C2=NOC(C(=O)Nc3c(C)n(C)n(-c4ccccc4)c3=O)C2)cc1Cl (centres undefined)	-4.68	
CC(C)n1c(SCC(=O)Nc2ccccc2N2CCCCC2)nc2c1c(=O)n(C)c(=O)n2C		29.1 µM (active)
O=C(O)/C=C/c1cn(-c2ccccc2)nc1-c1cccs1	-7.54	
COc1ccc(C(=O)c2oc3ccc(Br)cc3c2NC(C)=O)cc1	-24.2	
O=C(O)CCCCC(=O)O	-0.525	
Cc1cn(COC/C=C/c2ccccc2)c(=O)[nH]c1=O	-9.62	
CCCCn1c(N)c(N(CCOC)C(=O)c2cccc(S(=O)(=O)N(C)c3ccccc3)c2)c(=O)[nH]c1=O	0.657	
COc1ccc(C(=O)Nc2cc(C)ccc2NC(=O)COc2ccccc2)cc1	10.8	
O=C(c1cc2cc(Br)cc(Br)c2oc1=O)N1CCOCC1	1.58	
CC(Cc1ccccc1)C(=O)N(C)Cc1ccccc1 (centres undefined)	-28.3	
CN1CCC(=NNC(=O)c2ccc(N(Cc3ccc(Cl)cc3)S(C)(=O)=O)cc2)CC1	4.52	
Cc1ccc2ncc(C(=O)Nc3ccc(OC(F)(F)F)cc3)c(=O)n2c1	-0.0066	
CCOc1ccc(C(=O)Nc2cccc(-c3ccc4nncn4n3)c2)cc1		20.6 µM (active)
COc1ccc(-n2c(=O)c3ccccc3n(Cc3ccccc3Cl)c2=O)cc1	-12.9	
CC(C)C(=O)Nc1ccc2c(c1)oc1ccccc12	-28.2	
FC(F)(F)c1nnc2sc(-c3ccco3)nn12	-5.91	
CCc1cccc(C)c1Nc1c(-c2ccc(N(C)C)cc2)nc2ncccn12		10.3 µM (active)
CCOC(=O)C1(CCOC)CCN(Cc2ccc(C(=O)OC)cc2)CC1	5.25	
COc1nc(NC2CCCCC2)nc(N2CCCCCC2)n1		22.4 µM (active)
C[n+]1ccc(/C=C/c2c[nH]c3ccccc23)cc1		1.03 µM (active)
O=C(c1ccc[nH]c1=S)N1CCN(S(=O)(=O)c2ccc(Br)cc2Cl)CC1	-0.528	
CN(NC(=O)C1CC(=O)N(c2ccccc2)C1)C1=NS(=O)(=O)c2ccccc21 (centres undefined)	8.09	

Compound	activity change, negative = growth inhibition [%]	Potency
CN(C)c1ccc(NC(=O)CSc2n[nH]c(-c3ccco3)n2)cc1	0.483	
CCOC(=O)C1(CCOC)CCN(Cc2cc3ccccc3s2)CC1		18.4 µM (active)
Cc1ccc(NC(=O)CN(C)C(=O)c2ccc(Cl)c(S(=O)(=O)NCc3ccco3)c2)cc1	-11	
CCn1c(CC(=O)Nc2ccccc2C)nnc1SCC(=O)NC1=NCCS1	-4.53	
Cc1nnsc1C(=O)N/N=C/c1ccccc1Cl	-6.37	
COC(=O)c1c(NC(=O)c2ccc(Cl)c(Cl)c2)sc2c1CCCC2	0.169	
CCSc1nnc(NC(=O)c2ccc(C)cc2)s1	-18.9	
Cc1cc(=O)oc2cc(OCC(=O)N3CCN(c4ccc(F)cc4)CC3)c(Cl)cc12	-12	
CCCCc1nnc(NC(=O)CS(=O)(=O)Cc2ccccc2)s1	3.05	
Cn1c(C(=O)Nc2cccc(C(F)(F)F)c2)cc2c(=O)n3ccccc3nc21		14.6 µM (active)
Cc1cccc(CS(=O)(=O)c2ncc(Cl)c(C(=O)Nc3ccc(F)cc3)n2)c1		1.3 µM (active)
CCc1ccc(-c2cc3c(=O)n(CC(=O)NCCCN4CCN(Cc5ccccc5)CC4)nc(C)n3n2)cc1		20.6 µM (active)
CC(=O)Nc1ccc(S(=O)(=O)Oc2ccc(Br)cc2C(=S)N2CCOCC2)cc1	-28.2	
Fc1ccccc1N=C1Nc2cccc3cccc1c23	-0.919	
CNC(=O)NC(=O)CSc1nnc(-c2ccc(F)cc2)n1CC1CCCO1 (centres undefined)	4.38	
CC1(C)C/C(=N/Nc2ccc([N+](=O)[O-])cc2[N+](=O)[O-])C(C)(C)O1	-11.8	
CCN=c1sc(C(=O)Nc2ccccc2)c(C)n1CC	2.49	
O=C(C1CC1)N1N=C2CCCCC2C1(O)C(F)(F)F (centres undefined)	1.99	
CCN(C(=O)CSc1cccc[n+]1[O-])c1ccccc1	-16	
Cc1ccc(-n2nnnc2CNC(=O)c2ccccc2C)cc1C	-8.98	
CC(=O)OC[C@H]1O[C@@H](O[C@H]2[C@H](O)[C@@H](OC(=O)c3ccccc3C(=O)O)[C@H](O)O[C@@H]2COC(C)=O)[C@H](O)[C@@H](OC(=O)c2ccccc2C(=O)O)[C@@H]1O	9.29	
CC(=O)Nc1ccc(NC(=O)C(C)OC(=O)C2CC(=O)N(CCc3ccccc3)C2)cc1 (centres undefined)	2.76	
O=C(CNC(=O)c1cccs1)N/N=C/c1cccc(Br)c1	-7.89	
Cc1ccc(OCCNC(=O)CN2C(=O)NC3(CCCC3)C2=O)cc1	6.25	

— PubChem BioAssay AID686979 (National Center for Advancing Translational Sciences (NCATS), 2013)
